Source: PubChem BioAssay (National Center for Advancing Translational Sciences (NCATS))
In the library only some 0.74% were active in any assay of this set; here they are far more common.
BLM helicase inh: inhibitors of human Bloom syndrome helicase BLM; P54132; 350,000 compounds, 0.2% hits; recombinant BLM DNA unwinding, fluorescence dequenching; Potency, µM (highest dose often 56.1 µM), without a hit: at the top dose activity change, negative = inhibition, hits mostly inhibitors;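 further: plate controls were vehicle for no effect and no enzyme for full effect; nearly all actives have a fitted effect of over 35% in size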
APEX1 inh: inhibitors of human APE1 endonuclease | P27695 | recombinant APE1, TAMRA/BHQ-2 abasic DNA cleavage fluorescence | Potency, µM (doses to about 65.8 µM), inactives show at the top dose activity change, negative = inhibition, usual class: inhibitors | 350,000 compounds, 0.35% hits | AID 2517;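 further: plate controls were vehicle for no effect and reference inhibitor for full effect; nearly all actives have a fitted effect of over 55% in size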
Target sequence (P27695 whole entry, looked up): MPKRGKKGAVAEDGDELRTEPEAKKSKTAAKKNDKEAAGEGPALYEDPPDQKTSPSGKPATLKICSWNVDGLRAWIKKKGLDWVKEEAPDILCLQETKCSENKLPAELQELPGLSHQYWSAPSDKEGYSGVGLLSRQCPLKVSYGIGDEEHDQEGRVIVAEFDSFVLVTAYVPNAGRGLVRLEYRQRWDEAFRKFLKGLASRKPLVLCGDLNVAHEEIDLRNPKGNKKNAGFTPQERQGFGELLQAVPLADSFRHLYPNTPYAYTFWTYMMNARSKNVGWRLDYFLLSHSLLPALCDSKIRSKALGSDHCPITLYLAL
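Compound pre-exposure to 0.75 nM APE1, 15 min at ambient temperature. Reaction initiated with 50 nM TAMRA/BHQ-2 THF substrate, read immediately in kinetic mode, 525 nm excitation, 598 nm emission.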
PGK inhibitor: blocks T. brucei phosphoglycerate kinase | PGK/GAPDH coupled, Kinase-Glo luminescence, 60 min | AID 602233 | P07378 | Potency, µM (doses to about 57.5 µM), without a hit: at the top dose activity change, negative = inhibition, usual class: inhibitors | 380,000 compounds, 0.043% hits; further: on the % scale 0 is the no-effect control and ±100 the full control effect; nearly all actives have a fitted effect of over 60% in size
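Luminescent ATP detection (Kinase-Glo Plus) follows a 60-minute room-temperature incubation, with wells lacking PGK as controls. Buffer: 100 mM TEA (pH 7.6), 5 mM MgCl2, 0.01% Tween-20. Coupling enzyme GAPDH (100 nM final) supplies unstable 1,3-BPG in-well.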
FEN1 inh-1: blocks human flap endonuclease 1 | P39748 | Recombinant FEN1 flap cleavage, fluorescence, 15 min | Potency, µM (series often up to 114 µM), inactives show at the top dose activity change, negative = inhibition, actives largely listed as inhibitors | 390,000 compounds, 0.35% hits | AID 588795; further: on the % scale 0 is the no-effect control and ±100 the full control effect; nearly all actives have a fitted effect of over 65% in size
Target sequence (P39748 whole entry, looked up): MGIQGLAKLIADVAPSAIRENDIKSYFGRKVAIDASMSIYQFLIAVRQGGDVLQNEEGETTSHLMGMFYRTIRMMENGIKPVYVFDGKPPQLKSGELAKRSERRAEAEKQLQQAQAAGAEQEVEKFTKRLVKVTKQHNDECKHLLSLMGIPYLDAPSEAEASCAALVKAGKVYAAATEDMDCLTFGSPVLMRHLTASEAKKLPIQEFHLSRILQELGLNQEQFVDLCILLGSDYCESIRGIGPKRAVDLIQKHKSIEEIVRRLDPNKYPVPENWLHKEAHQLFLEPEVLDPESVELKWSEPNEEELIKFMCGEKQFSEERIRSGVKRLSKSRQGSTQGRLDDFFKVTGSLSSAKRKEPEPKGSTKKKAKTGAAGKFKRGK
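Compounds are tested as a concentration series against 10 nM FEN1; after a 15 min room-temperature preincubation, 50 nM substrate starts cleavage, with plate reads at 0 and 15 min. Normalized responses are fitted by a Hill equation.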
RECQ1 inh-1: inhibitors of human RECQ1 DNA helicase. RECQ1 DNA unwinding, red fluorescence kinetic read. 240,000 compounds, 0.54% hits. Potency, µM (titrated, usually from 57.3 µM), inactives show top-dose activity, negative = inhibition, actives largely listed as inhibitors;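 further: plate controls were vehicle for no effect and no enzyme for full effect; nearly all actives have a fitted effect of over 30% in size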
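RECQ1T1 50 nM; forked duplex (20 bp + 30-nt ss tails) 200 nM, ATP 2 mM final; pH 8.0, 2 mM MgCl2, 2.5 ug/ml poly(dI-dC); 15 min compound preincubation; discontinuous kinetic read over 2 h at RT.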
RECQ1 inh conf: confirmation of human RECQ1 helicase inhibitors; shares compounds with RECQ1 inh-1; RECQ1 helicase DNA unwinding, fluorescence; Potency, µM (top dose mostly 229 µM), without a hit: at the top dose activity change, negative = inhibition, most hits filed as inhibitors; 610 compounds, 28% hits; further: on the % scale 0 is the no-effect control and ±100 the full control effect; nearly all actives have a fitted effect of over 45% in size
ADP FP counter: displaces ADP in a fluorescence polarization counter-screen for RECQ1 hits; shares compounds with RECQ1 inh-1; ADP fluorescence polarization displacement counterscreen; Potency, µM (titrated, usually from 228 µM), inactives show at the highest dose activity change, negative = inhibition, hits mostly inhibitors; 530 compounds, 27% hits; further: on the % scale 0 is the no-effect control and ±100 the full control effect; nearly all actives have a fitted effect of over 45% in size
RECQ1 inh-2: confirmation of human RECQ1 helicase inhibitors | shares compounds with RECQ1 inh-1 | recombinant RECQ1 DNA unwinding, red fluorescence | 1,100 compounds, 15% hits | Potency, µM (highest dose often 119 µM), inactives show at the top dose activity, negative = inhibition, most hits filed as inhibitors; further: on the % scale 0 is the no-effect control and ±100 the full control effect; nearly all actives have a fitted effect of over 50% in size
FEN1 inh-2: confirmation of human FEN1 inhibitors | shares compounds with FEN1 inh-1 | FEN1 flap cleavage, TAMRA/BHQ2 fluorogenic DNA substrate | Potency, µM, actives largely listed as inhibitors | 880 compounds, 79% hits; further: nearly all actives have a fitted effect of over 60% in size
Active calls of the source: *; ! = a repeat was not active; [ ] = dose if it differs, or a comment. The call rests on the fitted dose curve; in most records, active means well fitted curve in the direction sought with a large enough effect; inconclusive means small, poorly fitted or top-dose-only effect, or another doubt; inactive means no such curve, though single readings can be large; an effect the other way counts as inactive or inconclusive. Potency means the concentration at half of the fitted maximal effect.

For O=C1NC(=O)N(c2ccc3c(c2)OCO3)C(=O)/C1=C/c1ccsc1 the results were BLM helicase inh -3.3%, APEX1 inh -6.8%, PGK inhibitor -6.0%, FEN1 inh-1 -2.9% and RECQ1 inh-1 -8.5%.
CCCCNC(=O)c1c(N)n(CCCOC)c2nc3ccccc3nc12 was read as BLM helicase inh inconclusive, APEX1 inh -9.7%, PGK inhibitor -7.2%, FEN1 inh-1 inconclusive, RECQ1 inh-1 inconclusive and RECQ1 inh-2 -10.6%.
`CNc1ccc2oc(C[C@H]3O[C@@]4(CC[C@H]3C)O[C@H]([C@H](C)C(=O)c3ccc[nH]3)[C@H](C)C[C@H]4C)nc2c1C(=O)O` gave BLM helicase inh -27.5%, APEX1 inh -6.1%, PGK inhibitor -2.8%, FEN1 inh-1 inconclusive, RECQ1 inh-1 inconclusive and RECQ1 inh-2 -11.1%.
Screening CCCCC/C=C\C/C=C\C/C=C\C/C=C\CCCC(=O)NCc1ccoc1 returned BLM helicase inh inconclusive, APEX1 inh inconclusive, RECQ1 inh-1 11.2µM* and RECQ1 inh-2 inconclusive.
O=c1[nH]c(O)c(C=NC2CCCCC2)c(=O)[nH]1 was read as BLM helicase inh -1.0%, APEX1 inh -3.4%, PGK inhibitor 6.2%, FEN1 inh-1 18.3% and RECQ1 inh-1 -6.9%.
For COc1cc(O)c(C(=O)O)c(-c2cc(O)c(O)cc2C)c1 the results were BLM helicase inh 4.3%, APEX1 inh 20µM*, PGK inhibitor -17.2%, FEN1 inh-1 inconclusive, RECQ1 inh-1 inconclusive and RECQ1 inh-2 inconclusive.
For C[C@]12CCC3C(CC[C@H]4C[C@@H](O)CC[C@]34C)C1CC[C@@H]2OC(=O)[C@H](N)CCCCN (some centres not stated) the results were APEX1 inh -5.9%, PGK inhibitor inactive, FEN1 inh-1 inconclusive and FEN1 inh-2 42.6*.
Screening Cc1cc(/C=C2\C(=O)NC(=O)N(c3ccc(F)cc3)C2=O)c(C)n1-c1ccc(C(=O)O)cc1 returned BLM helicase inh -0.6%, APEX1 inh 3.1%, PGK inhibitor -7.5%, FEN1 inh-1 -5.6% and RECQ1 inh-1 inactive.
For C=C1C(=O)O[C@@H]2C[C@@H](C)[C@@H]3C=CC(=O)[C@@]3(C)[C@@H](OC(=O)CC(=O)O[C@H]3[C@@H]4C(=C)C(=O)O[C@@H]4C[C@@H](C)[C@@H]4C=CC(=O)[C@]43C)[C@H]12 the results were BLM helicase inh 22.4µM*, APEX1 inh -11.4%, PGK inhibitor inconclusive, FEN1 inh-1 inconclusive, RECQ1 inh-1 25.1µM*, RECQ1 inh conf 14.1µM* and ADP FP counter -3.9%[91.9 µM].
CCOc1ccc(-c2nc3ccc(-c4nc5ccc(N6CCN(C)CC6)cc5[nH]4)cc3[nH]2)cc1 was read as BLM helicase inh inconclusive, APEX1 inh 12.5%, RECQ1 inh-1 12.6µM* and RECQ1 inh-2 5.62µM*!.
Screening CNC(=O)OCc1n(C)cc[n+]1C returned BLM helicase inh 3.9%, APEX1 inh 6.8%, PGK inhibitor -4.2%, FEN1 inh-1 -1.3% and RECQ1 inh-1 -2.0%.
Screening O=C1NC(=O)N(Cc2ccc(F)cc2)C(=O)/C1=C/c1cccs1 returned BLM helicase inh -7.1%, APEX1 inh 7.7%, PGK inhibitor 3.0%, FEN1 inh-1 -16.3% and RECQ1 inh-1 -22.8%.
Screening COc1ccc(CCC(=O)N2CCC3(CC2)OCCO3)cc1 returned BLM helicase inh -0.5%, APEX1 inh 6.8%, PGK inhibitor -3.2%, FEN1 inh-1 -2.4% and RECQ1 inh-1 -0.2%.
O=c1[nH]c(=O)n(Cc2ccco2)c(O)c1C=NCc1cccs1 was read as BLM helicase inh -4.9%, APEX1 inh 2.1%, PGK inhibitor -9.3%, FEN1 inh-1 -12.9% and RECQ1 inh-1 -8.5%.
Screening Cn1c(O)c(/C=N/NC(=O)c2ccncc2)c(=O)[nH]c1=S returned BLM helicase inh -3.4%, APEX1 inh inconclusive, PGK inhibitor -10.4%, FEN1 inh-1 -3.5%, RECQ1 inh-1 3.16µM*, RECQ1 inh conf inconclusive, ADP FP counter 34.5%[91.9 µM] and RECQ1 inh-2 31.6µM*.
For CCCCNC(=O)Oc1c(Br)cc2sc(=O)oc2c1Br the results were BLM helicase inh -8.9%, APEX1 inh inconclusive, RECQ1 inh-1 11.2µM*, RECQ1 inh conf 4.7%[114 µM] and ADP FP counter 11.5%[91.9 µM].
`Cc1ccc2nc(N3CCN(C)CC3)[nH]c2c1` gave BLM helicase inh -6.6%, APEX1 inh 0.2%, PGK inhibitor 0.3%, FEN1 inh-1 -1.1% and RECQ1 inh-1 -6.4%.
Screening O=C(/C=C/c1ccc(Cl)cc1)NC(=S)N1C[C@H]2C[C@H](C1)c1cccc(=O)n1C2 returned BLM helicase inh 1.0%, APEX1 inh 8.5%, PGK inhibitor -1.6% and FEN1 inh-1 -6.1%.
`Nc1ccc(Cl)cc1C(=O)c1ccccc1Cl` gave BLM helicase inh -8.8%, APEX1 inh -2.9%, PGK inhibitor inactive, FEN1 inh-1 11.2%, RECQ1 inh-1 25.1µM* and RECQ1 inh-2 -20.1%.
`CCCCC/C=C\C/C=C\C/C=C\C/C=C\CCCC(=O)NCCO` gave BLM helicase inh inconclusive, APEX1 inh 1.2% and RECQ1 inh-1 -2.8%.
Screening N#CC(C#N)=Cc1ccc([N+](=O)[O-])c(O)c1 returned BLM helicase inh -6.7%, APEX1 inh -2.8% and RECQ1 inh-1 inconclusive.
Screening CCCNC(=O)Cn1cnc2sc(C(=O)N3CCC4(CC3)OCCO4)c(C)c2c1=O returned BLM helicase inh 3.2%, APEX1 inh 36.8%, PGK inhibitor inactive and FEN1 inh-1 -1.7%.
Screening O=C1CC(N2CC=C(c3ccccc3)CC2)C(=O)N1c1ccc(F)cc1 (configuration not stated) returned BLM helicase inh -7.4%, APEX1 inh -6.2%, PGK inhibitor -2.0%, FEN1 inh-1 -4.2%, RECQ1 inh-1 28.2µM* and RECQ1 inh-2 -23.6%.
